Results reported in the supplement of paper PMC10981050.
Where “and” joins values, the source holds several entries; their conditions need not be identical. Equal values may be shown once. Where a name gives a salt, the structure may show the parent alone.

How the values were obtained:
Assay in all cases: cell viability relative to vehicle control; higher = less cytotoxic
Details in all cases: 10 µM
[1] = system: K562
Outline: (§1)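 Four leukaemia lines, as CRISPR-edited mutant clones and isogenic wild-type clones, were tested against Selleck bioactive, kinase and epigenetic probe libraries after removal of identity-inconsistent compounds. Cells were exposed to a single 10 µM dose for 48 h, and CellTiter-Glo luminescence was then read. Viability was calculated relative to the on-plate vehicle control.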

[2] = system: MARIMO
Outline: as §1

[3] = system: MOLM14
Outline: as §1

[4] = system: OCI-AML2
Outline: as §1

SMILES | cell viability ([1]; SRSF2 genotype: SRSF2 P95H/wt) | cell viability ([1]; SRSF2 genotype: SRSF2 wt/wt) | cell viability ([2]; SRSF2 genotype: SRSF2 P95H/wt) | cell viability ([2]; SRSF2 genotype: SRSF2 wt/wt) | cell viability ([3]; SRSF2 genotype: SRSF2 P95H/wt) | cell viability ([3]; SRSF2 genotype: SRSF2 wt/wt) | cell viability ([4]; SRSF2 genotype: P95H/wt) | cell viability ([4]; SRSF2 genotype: wt/wt)
Cc1ccc(OCC(O)C(C)NC(C)C)c2c1CCC2 (stereo not given) | 93.5% and 95.7% | 92.1% | 104% | 100% | 93.1% | 100% | 92.2% | 99%
C[C@H](NCc1ccc(OCc2cccc(F)c2)cc1)C(N)=O | 102% | 99.9% | 105% | 102% | 98.2% | 98.2% | 115% | 106%
CCC(C(=O)O)c1ccc(N2Cc3ccccc3C2=O)cc1 (stereo not given) [Indobufen] | 92.1% and 90.3% | 102% | 91.3% | 100% | 96.6% | 101% | 92.2% | 98.3%
CC[C@@]1(O)C(=O)OCc2c1cc1n(c2=O)Cc2cc3c(CN(C)C)c(O)ccc3nc2-1 [Topotecan HCl] | 15% and 25% | 12.9% | 5.05% | 3.35% | 0.55% | 0.35% | 3.3% | 8.46%
C[C@H]1C[C@H]2[C@@H]3C[C@H](F)C4=CC(=O)C=C[C@]4(C)[C@@]3(F)[C@@H](O)C[C@]2(C)[C@@]1(O)C(=O)CO [Diflorasone] | 101% and 99.2% | 105% | 109% | 113% | 92.1% | 98.9% | 92.7% | 120%
COC(=O)Nc1nc2cc(Sc3ccccc3)ccc2[nH]1 [Fenbendazole (Panacur)] | 17.8% and 31.8% | 32.8% | 27.3% | 10.4% | 9.32% | 4.51% | 9.8% | 12.7%
COc1cc(C2Oc3ccc(C4Oc5cc(O)cc(O)c5C(=O)C4O)cc3OC2CO)ccc1O (stereo not given) [Isosilybin] | 92.6% and 89.8% | 85.4% | 99% | 106% | 104% | 98.9% | 96.8% | 95.3%
COc1ccc(-c2coc3cc(O)ccc3c2=O)cc1 [Formononetin (Formononetol)] | 93.6% and 91.7% | 86.4% | 82.4% | 91.4% | 99.9% | 99.6% | 86.7% | 80.2%
O=C(/C=C/c1ccc(O)cc1)c1ccc(O)cc1O [Isoliquiritigenin] | 86.2% and 94.8% | 84.4% | 83.3% | 98.4% | 53.5% | 74.7% | 89% | 98%
CC12CC3CC(C)(C1)CC(N)(C3)C2 [Memantine hydrochloride (Namenda)] | 101% and 93.1% | 93.6% | 88.7% | 98.8% | 89.7% | 101% | 90.3% | 103%
Cc1cc(OCc2nnc(SC3CCCC3)n2-c2cccnc2)ccc1-c1ccc(S(C)(=O)=O)cc1 | 0.65% and 0.74% | 1.74% | 0.85% | 1.72% | 0.25% | 0.26% | 0.24% | 0.79%
c1ccc(-c2nn3c(c2-c2ccnc4cc(OCCN5CCOCC5)ccc24)CCC3)nc1 | 104% and 111% | 97.1% | 106% | 120% | 105% | 110% | 108% | 117%
O=C(O)c1ccc2c(c1)nc(Nc1cccc(Cl)c1)c1ccncc12 [cx-4945 (Silmitasertib)] | 49.9% and 60.1% | 63.7% | 49.7% | 47.3% | 26.9% | 34% | 5.84% | 22.2%
CC(=O)O[C@H]1C[C@@]2(C)[C@@H](C[C@@H](O)[C@H]3[C@@]4(C)CC[C@@H](O)[C@@H](C)[C@@H]4CC[C@@]32C)/C1=C(\CCC=C(C)C)C(=O)O [Fusidate Sodium] | 101% and 95.3% | 102% | 102% | 104% | 102% | 100% | 94.7% | 108%
CCOC(=O)C=P(c1ccccc1)(c1ccccc1)c1ccccc1 [Ethyl (triphenylphosphoranylidene) acetate] | 96.8% and 92.7% | 98.4% | 90% | 99.2% | 84.5% | 93% | 90.2% | 84.8%
CCOC(=O)c1c2c3c(cccc3[nH]c1=O)C(=O)c1ccccc1-2 | 95.8% and 97.2% | 90.7% | 84% | 96.1% | 90.7% | 95.8% | 92.4% | 101%
CC(=O)OC1C[C@H](C)CCC1C(C)C (stereo partly drawn) [(1R)-(-)-Menthyl acetate] | 98% and 101% | 101% | 92.4% | 97.6% | 98.5% | 106% | 104% | 114%
COc1ccc([C@]2(C#N)CC[C@@H](C(=O)O)CC2)cc1OC1CCCC1 | 96.5% and 91.9% | 99.1% | 93.8% | 110% | 94.8% | 100% | 95.6% | 102%
COc1cc2c3cc1Oc1c(OC)c(OC)cc4c1[C@@H](Cc1ccc(O)c(c1)Oc1ccc(cc1)C[C@@H]3N(C)CC2)N(C)CC4 [Berbamine (dihydrochloride)] | 72.6% and 53.2% | 66.9% | 70.8% | 72.8% | 68.2% | 78.2% | 57.1% | 60.4%
CCCNC(=O)c1cn2ncnc(Nc3cc(C(=O)NC4CC4)ccc3C)c2c1C | 90.9% and 95.7% | 93.3% | 99.5% | 101% | 91.8% | 95.8% | 91.3% | 95.9%

SMILES | cell viability ([1]; SRSF2 genotype: SRSF2 P95H/wt) | cell viability ([1]; SRSF2 genotype: SRSF2 wt/wt) | cell viability ([2]; SRSF2 genotype: SRSF2 P95H/wt) | cell viability ([2]; SRSF2 genotype: SRSF2 wt/wt) | cell viability ([3]; SRSF2 genotype: SRSF2 P95H/wt) | cell viability ([3]; SRSF2 genotype: SRSF2 wt/wt) | cell viability ([4]; SRSF2 genotype: P95H/wt) | cell viability ([4]; SRSF2 genotype: wt/wt)
CC(C)(O)C1CCC(C)(C2C(O)CC3(C)C4CC(OC5OC(CO)C(O)C(O)C5O)C5C(C)(C)C(OC6OCC(O)C(O)C6O)CCC56CC46CCC23C)O1 (stereo not given) [Astragaloside A] | 104% and 103% | 99.1% | 109% | 111% | 106% | 107% | 97.2% | 103%
C=C1C[C@@]23CC[C@H]4[C@@](C)(CCC[C@@]4(C)C(=O)O[C@@H]4O[C@H](CO)[C@@H](O)[C@H](O)[C@H]4O)[C@@H]2CC[C@]1(O[C@@H]1O[C@H](CO)[C@@H](O)[C@H](O[C@@H]2O[C@H](CO)[C@@H](O)[C@H](O)[C@H]2O)[C@H]1O[C@@H]1O[C@H](CO)[C@@H](O)[C@H](O)[C@H]1O)C3 [Rebaudioside A] | 95.1% and 100% | 102% | 98.8% | 106% | 105% | 102% | 104% | 105%
C/C=C(/C)C(=O)O[C@H]1c2cc(OC)c(OC)c(OC)c2-c2c(cc3c(c2OC)OCO3)C[C@H](C)[C@]1(C)O [Schisantherin B] | 98.1% and 96.8% | 93.7% | 93% | 94.1% | 82.8% | 92.6% | 97.1% | 97%
N#Cc1cccc(-c2c[nH]c3ncnc(N4CCOCC4)c23)c1 | 102% and 106% | 102% | 81.9% | 92.8% | 96.8% | 103% | 109% | 106%
Cc1cccc(-c2[nH]c(CNc3ccccc3F)nc2-c2ccc3ncnn3c2)n1 | 94.6% and 103% | 99.9% | 102% | 109% | 95.2% | 98% | 111% | 114%
COC1=C2C[C@@H](C)C[C@H](OC)[C@H](O)[C@@H](C)/C=C(\C)[C@H](OC(N)=O)[C@@H](OC)/C=C\C=C(/C)C(=O)NC(=CC1=O)C2=O [Geldanamycin] | 15.4% and 22.8% | 24.4% | 26.4% | 19.1% | 1.24% | 1.11% | 1.59% | 10.6%
CC(C)(C)C(O)C(=Cc1ccc(Cl)cc1)n1cncn1 (stereo not given) [Uniconazole] | 95.8% and 99.3% | 96.5% | 92.2% | 101% | 93.9% | 105% | 93.8% | 91.2%
CC(C)(O)CNc1ncc(-c2ccnc(Nc3ccnc(Cl)c3)n2)c(CC2CC2)n1 | 41.9% and 40.5% | 36.9% | 39.5% | 41.2% | 8.93% | 9.79% | 5.49% | 12.8%
Clc1ccc2c(N3CCN(CCCN4CCN(c5ccnc6cc(Cl)ccc56)CC4)CC3)ccnc2c1 [Piperaquine phosphate] | 99.4% and 95% | 98.2% | 93.8% | 103% | 85.3% | 102% | 92.7% | 88%
CCCCCCCN(CC)CCCC(O)c1ccc(NS(C)(=O)=O)cc1 (stereo not given) [Ibutilide fumarate] | 87.6% and 106% | 93.2% | 91.6% | 107% | 97.9% | 103% | 97.9% | 96.4%
O=C(/C=C/c1ccc(O)cc1)OC[C@H]1O[C@@H](Oc2c(-c3ccc(O)cc3)oc3cc(O)cc(O)c3c2=O)[C@H](O)[C@@H](O)[C@@H]1O [Tiliroside] | 99.3% and 99.1% | 95.3% | 98.9% | 109% | 100% | 105% | 104% | 111%
NC(=O)[C@@H]1CC[C@@H]2CN1C(=O)N2OS(=O)(=O)O [Avibactam sodium] | 102% and 116% | 112% | 110% | 106% | 108% | 111% | 102% | 101%
Oc1cccc(O)c1O [Pyrogallol] | 96.9% and 103% | 102% | 108% | 104% | 102% | 104% | 102% | 112%
O=C(O)c1ccccc1-c1c2cc(Br)c(=O)c(Br)c-2oc2c(Br)c(O)c(Br)cc12 [Eosin Y Disodium] | 97.2% and 95.8% | 90.1% | 96% | 92.8% | 85.3% | 93.6% | 91.7% | 93.4%
O=C(N[C@@H](c1ccccc1)[C@@H](O)C(=O)O)c1ccccc1 [N-Benzoyl-(2R,3S)-3-phenylisoserine] | 108% and 99.9% | 103% | 100% | 98.4% | 103% | 102% | 101% | 104%
Cc1ccc(S(=O)(=O)Cc2nc(-c3ccc(C(=O)NCc4cccnc4)cc3)oc2C)cc1 | 30% and 20.2% | 26% | 21.2% | 37.2% | 12.1% | 2% | 5.44% | 5.6%
CC(C)CCCC(C)CCCC(C)CCCCC(C)CCCC(C)CCCC(C)C (stereo not given) [Squalane] | 109% and 97% | 108% | 105% | 106% | 103% | 108% | 103% | 100%
CCC[C@H](NC(=O)/C(C#N)=C/c1cccc(Br)n1)c1ccccc1 [Degrasyn (WP1130)] | 11.2% and 17.4% | 9.59% | 2.97% | 1.3% | 0.32% | 0.25% | 0.67% | 0.8%
CN(C)c1cc(NC(=O)CNC(C)(C)C)c(O)c2c1CC1CC3C(N(C)C)C(=O)C(C(N)=O)=C(O)C3(O)C(=O)C1=C2O (stereo not given) [Tigecycline] | 94.1% | 97.6% | 94.9% | 97.2% | 99.2% | 96.9% | 106% | 95.7%
CCCCOC(=O)c1ccccc1Nc1cccc(C(F)(F)F)c1 [Ufenamate] | 101% and 100% | 99.2% | 93% | 102% | 103% | 109% | 110% | 110%
